Data published in PubChem BioAssay (EPA / NIEHS).
Active and inactive are the calls of the source. How the source made its calls: active means hit-call score of the fitted dose curve at least 0.9, where 1 is the maximum; inactive means score below 0.9.

Experiments:
Conditions in all cases: mRNA level, 48 h; actives raise or lower the signal
[1] = read-out: Insulin Like Growth Factor 1 (IGF1), IGF1 (gene 3479); assay: LTEA_HepaRG_IGF1: Life Technologies and Expression Analysis (LTEA) Assay for Insulin Like Growth Factor 1 (IGF1) using HepaRG (AID 2283506)
Outline: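 Endpoint: IGF1 mRNA change by qRT-PCR, housekeeping-normalized, fitted bidirectionally relative to 0.5% DMSO vehicle. Human HepaRG cells were treated 48 h in serum-free induction medium, eight half-log concentrations topping at 100 uM.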

[2] = read-out: Intercellular Adhesion Molecule 1 (ICAM1), ICAM1 (gene 3383); assay: LTEA_HepaRG_ICAM1: Life Technologies and Expression Analysis (LTEA) Assay for Intercellular Adhesion Molecule 1 (ICAM1) using HepaRG (AID 2283507)
Outline: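 ICAM1 transcript levels measured by qRT-PCR, normalized to three housekeeping genes (ACTB, GAPDH, POLR2A), after 48 h chemical exposure of HepaRG cells. Duplicate eight-point half-log series from 100 uM in 0.5% DMSO; gain or loss fitted against vehicle.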

[3] = read-out: Insulin-like growth factor-binding protein 1 (IGFBP1), IGFBP1 (gene 3484); assay: LTEA_HepaRG_IGFBP1: Life Technologies and Expression Analysis (LTEA) Assay for Insulin-like growth factor-binding protein 1 (IGFBP1) using HepaRG (AID 2283508)
Outline: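 Read-out is qRT-PCR transcript level normalized to three housekeeping genes, fitted in both directions against 0.5% DMSO. Differentiated HepaRG cells received eight half-log concentrations (top 100 uM) in duplicate for 48 h in serum-free induction medium.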

[4] = read-out: Interleukin 6 (IL6), IL6 (gene 3569); assay: LTEA_HepaRG_IL6: Life Technologies and Expression Analysis (LTEA) Assay for Interleukin 6 (IL6) using HepaRG (AID 2283509)
Outline: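 qRT-PCR read-out of IL6 transcript, normalized to three housekeeping genes, after 48 h chemical exposure of HepaRG cells; 8-point half-log series, top 100 uM, 0.5% DMSO vehicle. Bidirectional curve fitting against DMSO baseline.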

[5] = read-out: Interleukin 6 Receptor (IL6R), IL6R (gene 3570); assay: LTEA_HepaRG_IL6R: Life Technologies and Expression Analysis (LTEA) Assay for Interleukin 6 Receptor (IL6R) using HepaRG (AID 2283510);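 on AC50: differentiated human HepaRG liver cells in serum-free induction medium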
Outline: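 In this HepaRG screen, test chemicals act on cells for 48 h at up to 100 uM (eight half-log points, duplicate wells). IL6R expression is quantified by qRT-PCR after normalization to ACTB, GAPDH and POLR2A, with DMSO as baseline.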

[6] = read-out: Keratin 19 (KRT19), KRT19 (gene 3880); assay: LTEA_HepaRG_KRT19: Life Technologies and Expression Analysis (LTEA) Assay for Keratin 19 (KRT19) using HepaRG (AID 2283512)
Outline: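 KRT19 transcript measured by TaqMan qRT-PCR, referenced to three housekeeping genes, after HepaRG cells received test chemicals for 48 h. Eight half-log concentrations, top 100 uM, 0.5% DMSO vehicle; increases and decreases both fitted.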

[7] = read-out: JUN Transcription Factor, JUN (gene 3725); assay: LTEA_HepaRG_JUN: Life Technologies and Expression Analysis (LTEA) Assay for JUN Transcription Factor using HepaRG (AID 2283513)
Outline: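 Gene-expression endpoint: JUN mRNA (qRT-PCR, normalized to three reference genes) in HepaRG cultures treated 48 h with chemicals, duplicate wells, 100 uM maximum with half-log dilutions; bidirectional fitting relative to 0.5% DMSO.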

[8] = read-out: Lipase C (LIPC), LIPC (gene 3990); assay: LTEA_HepaRG_LIPC: Life Technologies and Expression Analysis (LTEA) Assay for Lipase C (LIPC) using HepaRG (AID 2283514)
Outline: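 HepaRG, 48 h exposure, 8-pt half-log series from 100 uM in 0.5% DMSO, duplicates. Readout: LIPC mRNA by Fluidigm qRT-PCR, housekeeping-normalized (ACTB/GAPDH/POLR2A). Gain or loss fitted bidirectionally against DMSO baseline.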

[9] = read-out: Lipoprotein lipase (LPL), LPL (gene 4023); assay: LTEA_HepaRG_LPL: Life Technologies and Expression Analysis (LTEA) Assay for Lipoprotein lipase (LPL) using HepaRG (AID 2283515)
Outline: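 HepaRG, 48 h exposure, 8-pt half-log dilutions from 100 uM, 0.5% DMSO vehicle, duplicates; qRT-PCR (Fluidigm array) of LPL mRNA vs housekeeping genes; bidirectional curve fit relative to DMSO baseline.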

[10] = read-out: Potassium channel subfamily K member 1 (KCNK1), KCNK1 (gene 3775); assay: LTEA_HepaRG_KCNK1: Life Technologies and Expression Analysis (LTEA) Assay for Potassium channel subfamily K member 1 (KCNK1) using HepaRG (AID 2283511)
Outline: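 HepaRG, 48 h exposure, 8-pt half-log series top 100 uM, 0.5% DMSO vehicle, duplicates. Readout: KCNK1 transcript by qRT-PCR (Fluidigm array), housekeeping-normalized; bidirectional curve fit relative to DMSO baseline.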

Measured: AC50

CCOC(=O)C(C)OC(=O)c1cc(Oc2ccc(C(F)(F)F)cc2Cl)ccc1[N+](=O)[O-] (stereo not drawn)
active: [1] 21 µM | [4] 9.92 µM | [6] 13.3 µM
not listed: [10]
inactive: all other assays above

O=C(O)c1c(Cl)ccc2cc(Cl)cnc12
inactive: all assays above

CC(C)C1(C)N=C(c2ncccc2C(=O)O)NC1=O (stereo not drawn)
not listed: [6] | [7]
inactive: all other assays above

CC1(C)C(C=C(Cl)Cl)C1C(=O)OC(C#N)c1cccc(Oc2ccccc2)c1 (stereo not drawn)
active: [1] 50 µM
not listed: [7]
inactive: all other assays above

CC1(C)CCC(=Cc2ccc(Cl)cc2)C1(O)Cn1cncn1 (stereo not drawn)
active: [1] 25 µM
inactive: all other assays above

COP(=S)(OC)SCn1nnc2ccccc2c1=O
inactive: all assays above

O=C1C2CC=CCC2C(=O)N1SC(Cl)(Cl)Cl (stereo not drawn)
active: [3] 20.2 µM | [8] 49.2 µM | [9] 73.5 µM
inactive: all other assays above

CCOP(=S)(OCC)Oc1nc(Cl)n(C(C)C)n1
active: [1] 18.9 µM | [3] 1.57 µM | [5] 12.2 µM | [9] 64.7 µM
inactive: all other assays above

CC(C)Oc1cccc(NC(=O)c2ccccc2C(F)(F)F)c1
active: [1] 80.9 µM | [6] 34.1 µM
not listed: [7]
inactive: all other assays above

OC(c1ccc(Cl)cc1)(c1ccc(Cl)cc1)C(Cl)(Cl)Cl
active: [1] 50 µM | [2] 77.6 µM | [3] 73.6 µM | [4] 76.6 µM | [10] 50 µM | [6] 50 µM | [8] 77.7 µM
inactive: [5] | [7] | [9]

Cn1c(-c2ccccc2)cc(-c2ccccc2)[n+]1C
active: [1] 13.4 µM | [3] 50 µM | [6] 24 µM | [8] 28 µM | [9] 11.4 µM
inactive: all other assays above

CCN(CC)c1nc(C)cc(OP(=S)(OC)OC)n1
inactive: all assays above

O=P(O)(O)CCCl
not listed: [7]
inactive: all other assays above

COP(=O)(OC)O/C(C)=C/C(=O)N(C)C
inactive: all assays above

COC(=O)NS(=O)(=O)c1ccc(N)cc1
inactive: all assays above

CCNC(=O)NC(=O)C(C#N)=NOC
active: [8] 50 µM
not listed: [7]
inactive: all other assays above

CC(C)NC(=O)N1CC(=O)N(c2cc(Cl)cc(Cl)c2)C1=O
active: [1] 3.79 µM | [5] 2.86 µM | [6] 20.3 µM | [8] 10.2 µM | [9] 14.6 µM
inactive: [2] | [3] | [4] | [10] | [7]
